TRHR ag – agonists of human TRH receptor. TRHR cells, calcium flux fluo-8, FDSS agonist mode. activation, % at 2 µM. actives 0.18% (n = 360,000). AID 493084
Target sequence (P34981 whole entry, looked up): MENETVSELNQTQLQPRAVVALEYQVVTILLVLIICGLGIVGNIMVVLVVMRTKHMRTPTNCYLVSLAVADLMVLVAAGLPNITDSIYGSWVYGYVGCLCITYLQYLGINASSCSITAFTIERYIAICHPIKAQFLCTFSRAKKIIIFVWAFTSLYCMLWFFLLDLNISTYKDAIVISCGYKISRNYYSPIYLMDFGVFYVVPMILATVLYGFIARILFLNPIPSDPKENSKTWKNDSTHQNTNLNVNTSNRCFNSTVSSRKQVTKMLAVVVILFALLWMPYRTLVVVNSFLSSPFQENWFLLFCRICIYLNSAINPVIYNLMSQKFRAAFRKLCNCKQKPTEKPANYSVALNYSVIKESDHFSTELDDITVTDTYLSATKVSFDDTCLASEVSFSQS
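Agonist-mode FDSS calcium read (Ex 480/Em 530, 1 s cycles) in 1536-well TRHR cells with fluo-8 dye, after 10-cycle baseline and 23 nL compound addition; TRH at EC20 (10 nM final) added afterwards for the enhancer phase.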
D1 antag – antagonists of human D1 dopamine receptor; HEK293 TREx D1 cells, calcium flux, dopamine EC80; stronger effect = lower value; activity change, negative = inhibition, % at 10 µM; AID 504652; actives 3.2% (n = 360,000); in the data active = activity change below about -30%
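Compound effects on dopamine-evoked calcium signalling were measured in tetracycline-induced HEK293 Trex D1 cells. Dopamine at EC80 followed a 180 s compound pre-read, and fluorescence was tracked kinetically for 180 s more.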
D1 ag – agonists of human D1 dopamine receptor. P21728. activation, % at 2 µM. actives 1% (n = 360,000). HEK293 T-REx D1 cells, calcium flux, agonist mode
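Inducible HEK293 T-REx D1 cells, force-coupled to calcium signalling, were plated at 4000 cells/well with tetracycline and held overnight at 30 C. After no-wash calcium dye loading, compound-evoked calcium rise over 180 s flagged agonists.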
TRHR PAM – TRH receptor (human) allosteric enhancement. P34981. TRHR cells, fluo-8 calcium fluorescence, EC20 TRH enhancement. enhancement, % at 2 µM. actives 0.66% (n = 360,000). AID 493056; in the data active = enhancement above about 30%
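Enhancer read-out: after compound pinning and an initial kinetic agonist-mode read, an EC20 of TRH (10 nM final) was injected and fluo-8 calcium signal (Ex 480/Em 530) followed at 1 s/cycle for 100 cycles in TRHR-expressing cells.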
D1 PAM – enhances dopamine response at the human D1 receptor | HEK293 TREx D1 cells, calcium flux, dopamine EC20 potentiation | actives 0.036% (n = 360,000) | P21728 | potentiation, % at 10 µM | AID 504651; in the data active = potentiation above about 30%
Hits are given with their value; i = inactive; nt = no result shown; ! = not active in a repeat. Sampled rows, rich in hits. Any-hit rate of the full collection: about 4.6%. Cut-off read from the data, not from the text of the source, unless noted: active = activation above about 30%; inactive = the rest.

SMILES | TRHR ag | D1 antag | D1 ag | TRHR PAM | D1 PAM
Cc1ccc(C(=O)NCc2ccc3c(c2)CCN3C(=O)c2ccc(C)cc2)cc1 | i | i | i | i | i
Cc1cc2c(s1)c1cnn(Cc3cc(F)c(F)c(F)c3F)c(=O)c1n2C | i | i | i | i | i
S=C(NCc1ccc2c(c1)OCO2)NC1CCN(Cc2ccccc2)CC1 | i | i | 38 | i | i
O=C(CCCN1C(=O)CCC1=O)Nc1ccc(Br)cc1F | i | -32 | i | i | i
CCC(=O)N(CCC(c1ccccc1)c1ccc2c(c1)OCO2)Cc1ccc(OC(C)C)cc1 (stereo unspecified) | i | -53.5 | i | i | i
CC1(C)Cc2nc3sc4c(N(CCO)CCO)nnnc4c3cc2CO1 | i | i | i | 30.3 | i
CCOC(=O)N1CCN(CC(O)COCc2ccccc2)CC1 (stereo unspecified) | i | i | i | i | i
COCc1[nH][nH]c(=O)c1C=Nc1ccc(OC(F)(F)F)cc1 | i | -33 | i | i | i
CCOc1ccc2nc(SCC(=O)NCc3ccc(S(N)(=O)=O)cc3)sc2c1 | i | i | i | i | i
COc1cccc(C(=O)N/N=C(/c2ccccc2)c2ccccn2)c1 | i | -62 | i | i | i
COc1ccc(S(=O)(=O)N2CCCCC2C(=O)O)cc1OC (stereo unspecified) | i | i | i | 33 | i
CCCCN(C)C(=O)c1ccc2c(c1)N(Cc1cccc(Cl)c1)C(=O)c1ccccc1S2=O (stereo unspecified) | i | i | i | i | i
NCCSc1c(-c2ccccc2)[nH]c2ccccc12 | i | -37 | i | i | i
CCN(CC)CCNC(=O)CCc1c(C)nc2c(c(C)nn2-c2ccc(C)cc2)c1C | i | i | i | 30.1 | i
CC(=O)Nc1ccc(Nc2cc(C)nc3c(-c4ccccc4)cnn23)cc1 | i | -40 | i | i | i
COc1cccc(N2C(=O)C(CC(=O)Nc3ccc(F)cc3)N(CCC3=CCCCC3)C2=O)c1 (stereo unspecified) | i | i | i | i | i
Cc1cc(OCC(=O)OCC(=O)NC2CCCC2)ccc1Cl | i | -36 | i | i | i
Cc1cc(/C=N/NC(N)=S)c(O)c(/C=N/NC(N)=S)c1 | 148 | i | 277 | i | i
COc1ccc(-c2[nH]ncc2/C=N\NS(=O)(=O)c2ccc(Cl)cc2)cc1 | i | -42 | i | i | i
CC(=O)Nc1ccc(NS(=O)(=O)c2ccc3c(c2)CC(C)N3C(=O)C2CCC2)cc1 (stereo unspecified) | i | i | i | 46 | i
CN(C)c1ccc(/C=N/N(CCO)C2=NS(=O)(=O)c3ccccc32)cc1 | i | i | 40 | i | i
CC(C)Cn1cnc2sc3c(c2c1=N)CCCC3 | i | i | i | i | i
CC(=O)Nc1ccc(NC(=O)CN(C)S(=O)(=O)c2ccc3nc(C)sc3c2)cc1 | i | i | i | i | i
CC(C)Cn1c(CN2C(=O)c3ccccc3C2=O)nc2ccccc2c1=O | i | i | i | 30 | i
CC(CC(=O)Nc1cccc(S(=O)(=O)N2CCCCC2)c1)c1ccccc1 (stereo unspecified) | i | i | i | i | i
SMILES | TRHR ag | D1 antag | D1 ag | TRHR PAM | D1 PAM
O=C(NCc1cccs1)c1ccc(CSc2nc3ccncc3n2Cc2ccccc2F)cc1 | i | i | i | i | i
O=C(COc1ccccc1F)Nc1ccccc1OCc1cc(=O)n2ccccc2n1 | i | i | i | i | i
CC(C)CNC(=O)c1ccccc1NC(=O)c1ccc(CSc2ccccc2)cc1 | i | i | 32.2 | i | i
CC1(C)CC(=O)C2=C(C1)OC(N)=C(C#N)C2c1cc2c(cc1[N+](=O)[O-])OCO2 (stereo unspecified) | i | -33.3 | i | i | i
CCOc1ccc(OCc2ccc(C(=O)OCc3ccccn3)o2)cc1 | i | i | 32.0 | i | i
CCOC(=O)N1CCN(/C=C(\C#N)c2nc3ccccc3s2)CC1 | i | i | 32 | i | i
COc1ccc(Cc2nnc(NC(=O)CSc3ccccc3)s2)cc1OC | i | i | i | i | i
COCCN(C(=S)Nc1cccc(C)c1C)C(C)c1ccco1 (stereo unspecified) | i | i | i | i | i
CC(=O)c1ccc(S(=O)(=O)Nc2ccc(-c3ccc(N4CCCCC4)nn3)cc2)cc1 | i | i | i | 31 | i
Clc1cccc(-n2ncc3c(NCCCn4ccnc4)ncnc32)c1 | i | -40.5 | i | i | i
COc1ccc(NC(=O)CCC(=O)c2cccs2)cc1Cl | i | i | i | i | i
COc1ccc(CN2CCN(C(=O)CCC(=O)Nc3nnc(CC(C)C)s3)CC2)cc1F | i | i | 36 | i | i
S=c1[nH]nc(COc2ccccc2)n1/N=C/c1ccncc1 | i | nt | i | i | i
COc1cccc(CNC(=O)Cn2c(=O)cc(C(F)(F)F)c3c(C)nn(C)c32)c1OC | i | i | i | i | i
COc1ccc(CCNC(=O)c2c(C)oc3ncn(CC(C)C)c(=O)c23)c(OC)c1 | i | -30 | i | i | i
Cc1ccc(Cn2c(CNS(=O)(=O)c3cccc([N+](=O)[O-])c3)nc3cccnc32)cc1 | i | i | i | i | i
CCOC(=O)c1cc(OC(=O)c2ccc(OC)c(OC)c2)n(-c2ccccc2)n1 | i | i | i | i | i
COc1ccc(CN(C(=O)c2cc(=O)c3ccccc3o2)C2CCS(=O)(=O)C2)cc1OC (stereo unspecified) | i | -37! | i | i | i
Cc1ccc(NC(=O)Cn2c(=O)n(CCC(=O)N3CCc4ccccc4C3)c(=O)c3ccccc32)c(C)c1 | i | i | i | i | i
CC(C)Oc1ccc(C(=O)Nc2ccc([N+](=O)[O-])cc2)cc1 | i | i | 36.3 | i | i
COC(=O)c1c(C)oc2ccc(N(C(=O)c3ccncc3)S(=O)(=O)c3ccc(OC)cc3)cc12 | i | -48 | i | i | i
CC(=O)c1cc(-c2ccccc2)n(CCC(=O)Nc2ccc(C(C)C)cc2)c1C | i | i | 63.3 | i | i
CC(=O)N1CCN(S(=O)(=O)c2cccc(C(=O)OCC(=O)N3CC(=O)Nc4ccccc43)c2)CC1 | i | i | i | i | i
CC(=O)N1N=C(c2ccc(NS(=O)(=O)c3ccccc3)cc2)CC1c1ccco1 (stereo unspecified) | i | -36 | i | i | i
O=C(CNC(=O)c1ccccc1)N[C@@H](C(=O)Nc1cc(C(F)(F)F)ccc1Cl)c1ccccc1 | i | i | i | i | i
SMILES | TRHR ag | D1 antag | D1 ag | TRHR PAM | D1 PAM
COc1ccc(OC)c(CNc2ncnc3onc(-c4ccc(Cl)cc4)c23)c1 | i | i | i | i | i
C/C(=N\Nc1ccc([N+](=O)[O-])cc1)c1ccco1 | i | i | 33 | i | i
CCC(Sc1nnc(C)n2c1cc1occc12)C(=O)Nc1ccccc1F (stereo unspecified) | i | i | i | i | i
CC1=C(C(=O)Nc2ccc(Cl)cc2)C(C(C)C)n2nc(SCc3ccc(Cl)cc3)nc2N1 (stereo unspecified) | i | i | i | i | i
C[N+](C)(C)CCCCCCC(=O)/C=N/O | i | i | i | i | i
Cc1cc(C)nc(CCNC(=O)c2cc(COc3ccc(F)cc3F)on2)n1 | i | -34.4 | i | i | i

High-throughput results from PubChem.
